The full data set covers some 7,900 targets. This sample favours those with a hit. About 0.6% of all pairs of compound and target were hits. Unmarked numbers belong to inactive results.

Experiment in all cases: log2 fold change, soluble protein after heating vs DMSO (PISA); higher = thermal stabilisation; K562 cells, 10 uM, 30 min; active = over 0.2 and 3.5 SD of the protein, either way, in both replicates (recomputed)
Compound in one test: C#Cc1cccc(Nc2ncnc3cc(OCCOC)c(OCCOC)cc23)c1 [erlotinib]
The method, boiled down:
(§1)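 Soluble protein was defined as the supernatant after 21,000xg for 90 min. It came from K562 cells at 2×10^6 cells/mL given 10 μM compound for 30 min, heated in aliquots for 3 min across 48°C-58°C, pooled, and extracted in PBS with 0.5% NP-40 at 4°C, and was quantified by TMTpro 16plex LC-MS/MS with equalised channel sums. Thermal stability against control samples, from duplicates, is reported as log2 fold change.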

Compound in test [1]: C1=CC(=C(C=C1Cl)C2=NC3=NC=CN=C3C(=N2)NC4=CC=NC=C4)F
The method, boiled down:
as §1

Compound in test [2]: C1=CC(=CC=C1C2=NC3=C(N2)C=C(C=C3)C(=O)N)OC4=CC=C(C=C4)Cl
The method, boiled down: as §1

Compound in test [3]: C1=CC2=NC=CN=C2C=C1/C=C/3\C(=O)NC(=O)S3
The method, boiled down: as §1

Compound in test [4]: C1=CC=C(C=C1)C2=NC(=C(N2)C3=CC=NC=C3)C4=CC(=C(C=C4)Cl)O
The method, boiled down: as §1

Compound in a further test: C1COCCN1CCN2C3=CC=CC=C3N=C2NC(=O)C4=CC(=CC=C4)[N+](=O)[O-] [IRAK-1-4 Inhibitor I]
The method, boiled down:
as §1

Compound in a further test: C=CC(=O)N1CCC[C@@H](n2nc(-c3ccc(Oc4ccccc4)cc3)c3c(N)ncnc32)C1 [ibrutinib]
The method, boiled down:
as §1

Compound in a further test: CC(C)(C)Cn1c(N)nc2ccc(-c3[nH]c(C(C)(C)C)nc3-c3ccc(F)cc3)nc21 [ralimetinib]
The method, boiled down: as §1

Compound in test [5]: CC(C)(O)CC(=O)NCCn1ccc2ncnc(Nc3ccc(Oc4cccc(C(F)(F)F)c4)c(Cl)c3)c21
The method, boiled down:
as §1

Compound in test [6]: CC(C)C1=C2N=C(C=C(N2N=C1)NCC3=CC=CC=C3)NCCCCCCN
The method, boiled down: as §1

Compound in test [7]: CC(C)C[C@@H](C=O)NC(=O)[C@H](CC(C)C)NC(=O)[C@H](CC(C)C)NC(=O)OCc1ccccc1
The method, boiled down:
as §1

Compound in another test: CC(C)N(C[C@H]1O[C@@H](n2cnc3c(N)ncnc32)[C@H](O)[C@@H]1O)[C@H]1C[C@@H](CCc2nc3cc(C(C)(C)C)ccc3[nH]2)C1 [pinometostat]
The method, boiled down: as §1

Compound in test [8]: CC1=C(C(CC(=O)N1)C2=CC=C(C=C2)C(F)(F)F)C(=O)NC3=C(C=C4C(=C3)C=NN4)F
The method, boiled down:
as §1

Compound in test [9]: C1CCN(C1)C(=O)NC2=CC=CC(=C2)NC3=NC=C(C(=N3)NCCC4=CN=CN4)Br
The method, boiled down:
as §1

Compound in test [10]: C1CN(CCC1(CC2=CC=C(C=C2)Cl)N)C3=NC=NC4=C3C=CN4
The method, boiled down:
as §1

Compound in test [11]: CC1=C(C2=C(C=C1)C(=O)C3=CC=CC=C3N2CCCN)C
The method, boiled down: as §1

Compound in test [12]: C/C(=N\NC(=O)C1=CC(=CC=C1)S(=O)(=O)N2CCOCC2)/C3=C(C=CC(=C3)Cl)O
The method, boiled down: as §1

Compound in test [13]: C1=CC2=C(C=CC(=C2)/C=C\3/C(=O)NC(=NCC4=CC=CS4)S3)N=C1
The method, boiled down: as §1

Compound in test [14]: C1=CC=C2C(=C1)C3=NNC4=CC=CC(=C43)C2=O
The method, boiled down: as §1

Compound in test [15]: CC(=O)c1cnc2ccc(-c3cc(Cl)c(O)c(Cl)c3)nc2c1N[C@H]1CC[C@H](CN(C)C)CC1
The method, boiled down: as §1

Chain of UniProt P0CG12 (P0CG12 whole entry, looked up): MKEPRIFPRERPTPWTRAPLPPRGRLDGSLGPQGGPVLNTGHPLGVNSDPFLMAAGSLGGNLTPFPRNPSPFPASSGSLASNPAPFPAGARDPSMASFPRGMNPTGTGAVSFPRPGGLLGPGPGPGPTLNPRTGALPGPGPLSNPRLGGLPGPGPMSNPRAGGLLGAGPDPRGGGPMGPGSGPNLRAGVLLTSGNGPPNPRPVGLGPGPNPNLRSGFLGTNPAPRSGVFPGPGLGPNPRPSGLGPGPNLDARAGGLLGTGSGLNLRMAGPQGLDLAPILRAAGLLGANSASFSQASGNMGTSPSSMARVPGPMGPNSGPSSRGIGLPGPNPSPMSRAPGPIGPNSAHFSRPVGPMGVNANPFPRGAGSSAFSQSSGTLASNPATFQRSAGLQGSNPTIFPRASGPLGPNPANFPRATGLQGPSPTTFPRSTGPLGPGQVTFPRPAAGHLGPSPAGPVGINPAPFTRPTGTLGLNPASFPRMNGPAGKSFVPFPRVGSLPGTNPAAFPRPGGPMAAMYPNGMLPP
Chain of UniProt Q8TEH3 (Q8TEH3 whole entry, looked up): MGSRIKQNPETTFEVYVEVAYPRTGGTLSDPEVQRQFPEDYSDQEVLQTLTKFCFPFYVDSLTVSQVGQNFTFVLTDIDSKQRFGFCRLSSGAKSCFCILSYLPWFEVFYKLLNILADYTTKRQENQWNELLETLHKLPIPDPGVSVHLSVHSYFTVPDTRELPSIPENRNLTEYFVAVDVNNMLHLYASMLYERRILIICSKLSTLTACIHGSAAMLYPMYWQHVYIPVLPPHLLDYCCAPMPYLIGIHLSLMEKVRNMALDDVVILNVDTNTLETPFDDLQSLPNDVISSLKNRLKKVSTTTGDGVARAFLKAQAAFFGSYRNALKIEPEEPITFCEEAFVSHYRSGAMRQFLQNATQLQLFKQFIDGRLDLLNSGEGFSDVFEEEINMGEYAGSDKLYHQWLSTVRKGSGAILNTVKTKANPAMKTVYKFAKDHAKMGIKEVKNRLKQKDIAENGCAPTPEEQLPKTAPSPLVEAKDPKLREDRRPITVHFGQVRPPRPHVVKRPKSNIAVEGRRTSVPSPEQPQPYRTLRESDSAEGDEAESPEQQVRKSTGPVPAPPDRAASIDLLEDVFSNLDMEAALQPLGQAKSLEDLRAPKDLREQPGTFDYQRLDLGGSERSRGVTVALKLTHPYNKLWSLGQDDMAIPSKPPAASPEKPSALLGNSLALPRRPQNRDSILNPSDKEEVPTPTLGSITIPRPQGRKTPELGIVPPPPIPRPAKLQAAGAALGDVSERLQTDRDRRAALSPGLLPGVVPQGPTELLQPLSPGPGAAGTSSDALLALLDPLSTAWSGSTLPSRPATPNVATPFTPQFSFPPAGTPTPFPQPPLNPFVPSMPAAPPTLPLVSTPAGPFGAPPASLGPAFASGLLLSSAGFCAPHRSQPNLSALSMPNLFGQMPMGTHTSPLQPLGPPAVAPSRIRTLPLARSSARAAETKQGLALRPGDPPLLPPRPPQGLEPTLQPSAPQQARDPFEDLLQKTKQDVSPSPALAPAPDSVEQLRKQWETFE
Chain of UniProt P50548 (P50548 whole entry, looked up): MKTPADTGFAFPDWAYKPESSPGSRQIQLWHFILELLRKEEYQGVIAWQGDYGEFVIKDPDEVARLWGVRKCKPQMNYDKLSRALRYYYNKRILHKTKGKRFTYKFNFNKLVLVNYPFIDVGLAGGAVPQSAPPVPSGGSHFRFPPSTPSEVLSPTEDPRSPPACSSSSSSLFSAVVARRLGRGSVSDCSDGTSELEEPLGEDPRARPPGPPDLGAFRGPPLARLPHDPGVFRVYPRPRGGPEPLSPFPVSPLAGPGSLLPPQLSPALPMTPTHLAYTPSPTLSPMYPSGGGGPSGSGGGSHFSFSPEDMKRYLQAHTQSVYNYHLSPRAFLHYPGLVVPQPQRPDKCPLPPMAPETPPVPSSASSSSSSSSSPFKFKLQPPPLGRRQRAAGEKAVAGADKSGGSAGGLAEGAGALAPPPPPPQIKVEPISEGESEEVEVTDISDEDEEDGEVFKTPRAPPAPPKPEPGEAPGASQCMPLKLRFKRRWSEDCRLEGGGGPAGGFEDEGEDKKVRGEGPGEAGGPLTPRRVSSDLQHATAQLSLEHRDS
Chain of UniProt Q6P3W2 (Q6P3W2 whole entry, looked up): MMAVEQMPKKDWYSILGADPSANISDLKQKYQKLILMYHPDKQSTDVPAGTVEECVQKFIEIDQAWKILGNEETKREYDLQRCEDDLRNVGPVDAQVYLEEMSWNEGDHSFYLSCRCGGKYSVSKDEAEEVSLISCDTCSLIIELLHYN
Chain of UniProt Q8NDI1 (Q8NDI1 whole entry, looked up): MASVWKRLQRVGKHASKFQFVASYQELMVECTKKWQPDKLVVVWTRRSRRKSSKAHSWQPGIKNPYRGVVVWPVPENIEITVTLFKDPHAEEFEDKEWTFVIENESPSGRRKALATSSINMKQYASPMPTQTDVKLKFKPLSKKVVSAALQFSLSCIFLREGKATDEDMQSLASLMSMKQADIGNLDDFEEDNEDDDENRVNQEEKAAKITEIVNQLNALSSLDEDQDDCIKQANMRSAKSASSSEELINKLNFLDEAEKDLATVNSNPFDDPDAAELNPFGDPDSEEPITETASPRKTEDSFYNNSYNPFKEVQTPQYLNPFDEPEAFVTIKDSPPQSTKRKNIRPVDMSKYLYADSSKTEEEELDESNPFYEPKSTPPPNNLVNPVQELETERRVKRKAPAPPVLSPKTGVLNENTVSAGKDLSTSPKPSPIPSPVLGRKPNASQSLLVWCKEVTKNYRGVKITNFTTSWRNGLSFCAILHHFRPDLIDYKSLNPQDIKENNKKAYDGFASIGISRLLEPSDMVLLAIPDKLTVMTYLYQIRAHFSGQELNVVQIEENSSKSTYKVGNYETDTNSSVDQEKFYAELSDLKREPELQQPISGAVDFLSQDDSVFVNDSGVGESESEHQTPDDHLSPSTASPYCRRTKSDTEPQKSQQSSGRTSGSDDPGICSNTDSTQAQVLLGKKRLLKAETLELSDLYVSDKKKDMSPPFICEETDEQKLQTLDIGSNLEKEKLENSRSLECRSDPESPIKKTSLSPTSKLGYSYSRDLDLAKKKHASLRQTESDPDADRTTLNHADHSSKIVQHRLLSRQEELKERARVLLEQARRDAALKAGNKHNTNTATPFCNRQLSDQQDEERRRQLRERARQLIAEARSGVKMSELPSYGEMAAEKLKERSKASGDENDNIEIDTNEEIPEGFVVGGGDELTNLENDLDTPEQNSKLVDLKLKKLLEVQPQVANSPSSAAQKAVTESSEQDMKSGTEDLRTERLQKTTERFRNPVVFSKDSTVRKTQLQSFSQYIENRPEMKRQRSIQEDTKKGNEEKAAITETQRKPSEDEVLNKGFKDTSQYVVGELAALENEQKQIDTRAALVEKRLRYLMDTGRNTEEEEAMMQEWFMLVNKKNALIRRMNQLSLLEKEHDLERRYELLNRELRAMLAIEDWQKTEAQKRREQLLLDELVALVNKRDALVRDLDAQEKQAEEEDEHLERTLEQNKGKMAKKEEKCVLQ
Chain of UniProt Q9Y6B2 (Q9Y6B2 whole entry, looked up): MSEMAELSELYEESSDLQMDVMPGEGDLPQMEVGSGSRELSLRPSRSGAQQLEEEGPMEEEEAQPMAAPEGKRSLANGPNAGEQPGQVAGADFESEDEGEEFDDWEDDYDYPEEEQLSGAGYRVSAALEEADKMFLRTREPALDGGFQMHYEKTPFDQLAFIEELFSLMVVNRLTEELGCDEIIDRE
Chain of UniProt Q8WV16 (Q8WV16 whole entry, looked up): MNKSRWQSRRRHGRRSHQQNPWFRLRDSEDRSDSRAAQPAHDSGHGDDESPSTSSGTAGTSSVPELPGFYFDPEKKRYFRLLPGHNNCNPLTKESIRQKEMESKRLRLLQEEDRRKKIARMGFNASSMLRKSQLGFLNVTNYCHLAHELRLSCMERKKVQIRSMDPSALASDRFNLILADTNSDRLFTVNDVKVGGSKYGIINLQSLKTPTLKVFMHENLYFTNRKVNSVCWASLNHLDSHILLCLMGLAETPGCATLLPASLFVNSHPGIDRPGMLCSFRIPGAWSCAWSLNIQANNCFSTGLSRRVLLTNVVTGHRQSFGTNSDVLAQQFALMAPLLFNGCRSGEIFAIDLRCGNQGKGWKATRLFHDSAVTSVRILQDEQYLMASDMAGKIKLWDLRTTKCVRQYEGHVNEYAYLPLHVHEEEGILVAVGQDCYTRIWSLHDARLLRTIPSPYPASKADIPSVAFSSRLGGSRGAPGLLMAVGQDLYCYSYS
Chain of UniProt O00418 (O00418 whole entry, looked up): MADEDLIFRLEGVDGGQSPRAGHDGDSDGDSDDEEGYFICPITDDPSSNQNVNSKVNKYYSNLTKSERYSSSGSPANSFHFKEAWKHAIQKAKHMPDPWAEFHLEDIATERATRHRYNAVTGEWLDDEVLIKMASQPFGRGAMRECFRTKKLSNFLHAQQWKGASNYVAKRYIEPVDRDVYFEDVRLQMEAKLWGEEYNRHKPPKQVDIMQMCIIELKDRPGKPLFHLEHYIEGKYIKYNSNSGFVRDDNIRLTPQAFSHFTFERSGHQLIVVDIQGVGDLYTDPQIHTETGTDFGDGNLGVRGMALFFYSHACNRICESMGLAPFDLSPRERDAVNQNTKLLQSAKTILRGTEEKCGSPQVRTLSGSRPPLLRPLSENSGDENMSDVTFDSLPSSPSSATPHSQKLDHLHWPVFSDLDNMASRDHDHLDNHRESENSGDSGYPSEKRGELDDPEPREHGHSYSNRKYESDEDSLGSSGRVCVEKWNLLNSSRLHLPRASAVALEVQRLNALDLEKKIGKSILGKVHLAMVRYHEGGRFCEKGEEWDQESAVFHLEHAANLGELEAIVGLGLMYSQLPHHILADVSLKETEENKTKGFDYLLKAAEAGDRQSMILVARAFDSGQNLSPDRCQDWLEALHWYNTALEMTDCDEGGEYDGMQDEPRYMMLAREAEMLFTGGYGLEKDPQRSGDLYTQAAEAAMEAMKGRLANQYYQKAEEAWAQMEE

As for ELMO1 (UniProt Q92556), the log2 fold change with erlotinib is 0.111; in [1], -0.079; in test [2], -0.001; in test [3], 0.037; in [4] it was -0.308; with IRAK-1-4 Inhibitor I it was -0.022. In addition, the log2 fold change with ibrutinib is -0.176; in the test with ralimetinib, 0.069; in test [5], -0.091; in test [6], -0.094; in test [7], 0.761 (active); with pinometostat it was -0.161. In addition, in test [8], the log2 fold change was 0.037.
For ERF (UniProt P50548), the log2 fold change was -0.448 with erlotinib; 0.127 in test [1]; -0.036 in test [2]; 0.058 in [9]; 0.13 in [10]; 0.093 in test [5]. Also, the log2 fold change in [6] is 0.186; in test [11], 0.094.
On to DNAJC24 (UniProt Q6P3W2), for which the log2 fold change was -0.114 with erlotinib; 0.123 in test [1]; 0.062 in test [2]; -0.053 in test [3]; -0.084 in test [4]; -0.047 in test [9]. Further, the log2 fold change was -0.158 in test [10]; -0.035 with IRAK-1-4 Inhibitor I; 0.011 in the test with ibrutinib; 0.058 with ralimetinib; 0.026 in test [5]; -0.037 in test [6]. Also, the log2 fold change in [7] was 0.058; with pinometostat, -0.019; in test [8], 0.062; in test [11], -0.023.
On to DERPC (UniProt P0CG12), for which the log2 fold change with erlotinib was 0.197; in test [2], -0.346; in test [3], 0.078; in [4], -0.034; with IRAK-1-4 Inhibitor I, -0.077; with ibrutinib, 0.004. Besides, the log2 fold change with ralimetinib is 0.017; in test [6], -0.003; in [7], -0.029; with pinometostat, 0.161; in test [8], 0.066.
Take EID1 (UniProt Q9Y6B2): the log2 fold change with erlotinib was -0.17; in test [1], -0.425; in test [2], 0.137; in test [9], 0.092; in [10] it was 0.029; in test [5], 0.002. Also, the log2 fold change is 0.05 in test [6], 0.05 in [8] and -0.281 in [11].
As to EPHB4 (UniProt P54760), the log2 fold change is -0.151 in test [4], 0.131 with ralimetinib and 0.241 in [7].
On to DCAF4 (UniProt Q8WV16), for which the log2 fold change in test [1] was 0.009; in [4] it was -0.15; in the test with ralimetinib it was -0.026; in test [5], -0.019; in [7], -0.042; in test [8], 0.043.
Take F2RL3 (UniProt Q96RI0): the log2 fold change in the test with erlotinib is -0.056; in [12], 0.026; in [2] it was -0.083; in [13] it was 0.039; in [4], -0.052; in test [14], -0.12. The log2 fold change in test [9] is -0.161; in test [10], 0.065; in test [15] it was 0.02; with ralimetinib, -0.084; in test [6] it was 0.081; in test [7], 0.021. In test [11], the log2 fold change was 0.1.
Regarding EEF2K (UniProt O00418), the log2 fold change was -0.064 with erlotinib; -0.137 in [1]; -0.024 in [2]; 0.027 in [4]; 0.126 with ralimetinib; -0.047 in test [5]. Further, the results for the log2 fold change in [6] and in [7] were -0.245 and 0.169, respectively.
DNAJB1 (UniProt M0R128): the log2 fold change was -0.105 in test [3]; 0.142 in [9]; 0.133 in [10]; -0.077 with ibrutinib; 0.111 in test [11].
Regarding DNAH10 (UniProt Q8IVF4), the log2 fold change with erlotinib was 0.325; in test [1], 0.251; in test [2] it was -0.187; in test [3], -0.054; in test [9], -0.052; in [10], 0.137. Moreover, the log2 fold change with IRAK-1-4 Inhibitor I is 0.004; with ibrutinib, 0.018; in test [5], -0.127; in test [6], 0.162; in the test with pinometostat, -0.106; in test [8], -0.154. The log2 fold change in test [11] was -0.022.
In the case of DENND1A isoform 6 (UniProt Q8TEH3), the log2 fold change in test [3] is -0.328; in [9], -0.315; in test [10] it was -0.034; with IRAK-1-4 Inhibitor I it was 0.121; with ibrutinib it was -0.003; with pinometostat, -0.356. Also, in test [11], the log2 fold change is 0.113.
For the target DNAH5 (UniProt Q8TE73), the log2 fold change with erlotinib is 0.014; in test [1] it was 0.036; in test [2], 0.001; in [3], -0.005; in [4], -0.067; in test [9] it was 0.084. The log2 fold change in test [10] was 0.095; with IRAK-1-4 Inhibitor I it was 0.074; with ibrutinib it was 0.039; in the test with ralimetinib, 0.004; in test [5] it was 0.031; in test [6], -0.09. Further, the log2 fold change in test [7] was 0.009; in the test with pinometostat, 0.055; in test [8], -0.023; in test [11], 0.106.
EHBP1 (UniProt Q8NDI1): the log2 fold change was -0.012 in test [12]; 0.086 in [13]; 0.095 in test [14]; -0.132 in [9]; 0.033 in test [10]; 0.018 in test [15]. In addition, the log2 fold change in [11] is -0.003.

These data come from the supplement of paper PMC10849652.
